Several values for one entry are separate records, joined by “and”; a condition that tells them apart may be missing. Equal values may be shown once. Among all 5,500 compounds or so, about 2,000 (36%) were called active. Another 18% or so got no clear call; they are omitted. Cut-off read from the data, not from the text of the source: active = normalized growth mostly below about 0.91 (no sharp cut-off); inconclusive = no clear call, values can overlap the other calls; inactive = mostly above about 0.92. The list shows a part of the results.
Assay: chemical genetic growth profiling, strain panel (AID 1159580);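 note: tested at 20 µM; growth read once vehicle control cultures reached saturation at 30 °C; 1 = growth at the plate median or of vehicle wells; lower values mean less growth of the strain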
Conditions: S. cerevisiae deletion strains, growth OD

Measured: normalized growth

CC(=O)O[C@H]1C[C@@H](O)C(C)(C)C2C[C@@H](OC(C)=O)[C@]3(C)C(CC[C@@]4(C)[C@H](c5ccoc5)OC(=O)C5OC543)[C@]21C (stereo partly specified)
inactive: locus YAL013W, strain DEP1, hits give low values 0.994 | locus YAL021C, strain ccr4, hits give low values 1.02 | locus YAL026C, strain drs2, hits give low values 1.01 | locus YAL030W, strain snc1, hits give low values 1 | locus YBL061C, strain skt5, hits give low values 1 | locus YBR009C, strain hhf1, hits give low values 0.997 | locus YBR021W, strain FUR4, hits give low values 1.03 | locus YBR023C, strain chs3, hits give low values 1.01 | locus YBR171W, strain sec66, hits give low values 1.01 | locus YBR229C, strain ROT2, hits give low values 0.948 | locus YBR231C, strain swc5, hits give low values 0.998 | locus YBR279W, strain paf1, hits give low values 0.999 | locus YCL011C, strain gbp2, hits give low values 0.999 | locus YCL016C, strain dcc1, hits give low values 0.997 | locus YCL029C, strain bik1, hits give low values 0.984 | locus YCL061C, strain MRC1, hits give low values 1.01 | locus YCL069W, strain vba3, hits give low values 1 | locus YCR088W, strain abp1, hits give low values 1.01 | locus YDL005C, strain med2, hits give low values 1 | locus YDL035C, strain GPR1, hits give low values 0.984 | locus YDL040C, strain nat1, hits give low values 1 | locus YDL074C, strain BRE1, hits give low values 0.952 | locus YDL101C, strain DUN1, hits give low values 0.986 | locus YDL185W, strain tfp1, hits give low values 0.97 | locus YDL192W, strain arf1, hits give low values 0.97 | locus YDR001C, strain nth1, hits give low values 1.01 | locus YDR069C, strain doa4, hits give low values 1.01 | locus YDR101C, strain arx1, hits give low values 0.973 | locus YDR137W, strain rgp1, hits give low values 1 | locus YDR159W, strain sac3, hits give low values 1.01 | locus YDR162C, strain NBP2, hits give low values 0.977 | locus YDR195W, strain ref2 0.985 | locus YDR297W, strain sur2, hits give low values 1.01 | locus YDR318W, strain mcm21, hits give low values 0.984 | locus YDR334W, strain swr1, hits give low values 1.01 | locus YDR335W, strain msn5, hits give low values 0.996 | locus YDR388W, hits give low values 1 | locus YDR392W, strain spt3, hits give low values 1.02 | locus YDR502C, strain sam2, hits give low values 1.01 | locus YEL003W, strain gim4, hits give low values 1 | locus YEL037C, strain rad23, hits give low values 0.997 | locus YEL061C, strain CIN8 (second series), hits give low values 1.01 | locus YER015W, strain faa2, hits give low values 1.01 | locus YER016W, strain bim1, hits give low values 1 | locus YER110C, hits give low values 0.97 | locus YER111C, strain swi4, hits give low values 1.02 | locus YER155C, strain BEM2 (second series), hits give low values 1.02 | locus YER155C, strain BEM2, hits give low values 1.02 | locus YER167W, strain BCK2, hits give low values 0.988 | locus YFR010W, strain ubp6, hits give low values 1.01 | locus YGL078C, strain dbp3, hits give low values 0.983 | locus YGL086W, strain mad1, hits give low values 0.997 | locus YGL167C, strain pmr1, hits give low values 0.999 | locus YGL173C, strain kem1, hits give low values 1.01 | locus YGL227W, strain vid30, hits give low values 1 | locus YGL240W, strain doc1, hits give low values 1 | locus YGL248W, strain PDE1, hits give low values 0.975 | locus YGL253W, strain hxk2, hits give low values 1.02 | locus YGR078C, strain PAC10, hits give low values 1 | locus YGR135W, strain pre9, hits give low values 1.03 | locus YGR229C, strain SMI1, hits give low values 0.976 | locus YGR252W, strain gcn5, hits give low values 0.966 | locus YHR013C, strain ard1, hits give low values 1.01 | locus YHR027C, strain rpn1, hits give low values 1.01 | locus YHR030C, strain SLT2, hits give low values 0.987 and 0.952 | locus YHR079C, strain IRE1 (second series), hits give low values 0.99 | locus YHR079C, strain IRE1, hits give low values 0.974 | locus YHR094C, strain hxt1, hits give low values 0.979 | locus YHR129C, strain ARP1, hits give low values 0.993 | locus YHR142W, strain chs7, hits give low values 0.999 | locus YHR200W, strain rpn10, hits give low values 0.99 | locus YIL066C, strain RNR3, hits give low values 0.957 | locus YIL073C, strain SPO22, hits give low values 1.04 | locus YIL125W, strain kgd1, hits give low values 0.983 | locus YIR030C, strain dcg1, hits give low values 0.992 | locus YJL092W, strain hpr5, hits give low values 1.01 | locus YJL095W, strain BCK1 (second series), hits give low values 1.01 | locus YJL095W, strain BCK1, hits give low values 1.03 and 1 | locus YJL115W, strain asf1, hits give low values 1 | locus YJL129C, strain trk1, hits give low values 1.01 | locus YJL134W, strain LCB3, hits give low values 0.978 | locus YJL154C, strain vps35, hits give low values 1 | locus YJL164C, strain tpk1, hits give low values 1.01 | locus YJL166W, strain qcr8, hits give low values 0.999 | locus YJL168C, strain set2, hits give low values 0.997 | locus YJL187C, strain SWE1 (second series), hits give low values 0.999
